Screens from PubChem.
Shown are actives, neighbours in structure and some others; about 4.7% of the full set was active somewhere.
D1 antagonist – Antagonist of Human D 1 Dopamine Receptor: qHTS; HEK293 TREx D1 cells, calcium flux, dopamine EC80; hits give low values; 360,000 tested, 3.2% active; activity change, negative = inhibition, % at 10 µM; AID 504652, 2011; D(1A) dopamine receptor (Homo sapiens), P21728; in the data active means activity change below about -30%; further: on the % scale 0 is the no-effect control and ±100 the full control effect
Target sequence (P21728 whole entry, looked up): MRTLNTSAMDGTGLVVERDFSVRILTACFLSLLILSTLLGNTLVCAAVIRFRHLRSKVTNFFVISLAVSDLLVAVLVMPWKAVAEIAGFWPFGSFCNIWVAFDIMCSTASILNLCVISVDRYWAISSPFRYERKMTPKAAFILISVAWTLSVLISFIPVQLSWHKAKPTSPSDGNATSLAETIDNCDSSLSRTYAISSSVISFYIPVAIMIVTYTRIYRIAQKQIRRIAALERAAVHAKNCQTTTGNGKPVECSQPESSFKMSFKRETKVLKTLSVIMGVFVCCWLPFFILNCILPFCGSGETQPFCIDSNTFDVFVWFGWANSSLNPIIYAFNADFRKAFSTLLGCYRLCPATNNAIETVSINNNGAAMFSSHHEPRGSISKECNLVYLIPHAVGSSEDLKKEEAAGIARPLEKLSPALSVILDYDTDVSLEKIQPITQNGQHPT
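Using tetracycline-induced force-coupled D1 Hek293 cells and a calcium dye, signals were followed for 180 s after compound, then for 180 s after EC80 dopamine, to detect inhibitors.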
D1 ag – Allosteric Agonists of the Human D1 Dopamine Receptor: qHTS | D(1A) dopamine receptor (Homo sapiens), P21728 | 360,000 tested, 1% active | HEK293 T-REx D1 cells, calcium flux, agonist mode | activation, % at 2 µM; further: 0% is about no effect
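Tetracycline-induced HEK293 TREx D1 cells, force-coupled to calcium signalling, were dye-loaded with a no-wash calcium kit. Compound was pin-added after a 10 s baseline. Fluorescence was read kinetically at 1 cycle/s for 180 s, with calcium rises flagged as agonism.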
TRHR enhancer – qHTS for Small Molecule Agonists and Allosteric Enhancers of Human TRH Receptor: Primary Screen for Enhancers; Thyrotropin-releasing hormone receptor (Homo sapiens), P34981; TRHR cells, fluo-8 calcium fluorescence, EC20 TRH enhancement; enhancement, % at 2 µM; 360,000 tested, 0.66% active; AID 493056, 2011; in the data active means enhancement above about 30%; further: 0% is about no effect
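TRHR-expressing cells loaded with fluo-8 calcium dye were read kinetically (ex 480/em 530) during compound addition, then stimulated with an EC20 of TRH (10 nM final). Enhancement of the Gq-mediated intracellular calcium response was scored.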
TRHR agonist – qHTS for Small Molecule Agonists and Allosteric Enhancers of Human TRH Receptor: Primary Screen for Agonists. TRHR cells, calcium flux fluo-8, FDSS agonist mode. 360,000 tested, 0.18% active. AID 493084, 2011. activation, % at 2 µM. Thyrotropin-releasing hormone receptor (Homo sapiens), P34981; further: 0% is about no effect
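Read-out: compound-evoked intracellular calcium rise in TRHR cells, fluo-8 dye, kinetic FDSS fluorescence at 1 s/cycle following a 10-cycle baseline. Cells cultured overnight before dye loading (30 min–1.5 h, RT).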
D1 potentiator – Potentiators of Human D1 Dopamine Receptor: qHTS | D(1A) dopamine receptor (Homo sapiens), P21728 | HEK293 TREx D1 cells, calcium flux, dopamine EC20 potentiation | potentiation, % at 10 µM | 360,000 tested, 0.036% active; in the data active means potentiation above about 30%; further: 0% is about no effect
Active calls of the source: *; / = no result given; ! = a repeat was not active. Unless noted, no stated cut-off is given here; in the data, active means activation above about 30%; inactive means the rest.

SMILES	D1 antagonist	D1 ag	TRHR enhancer	TRHR agonist	D1 potentiator
O=C(c1ccc(Br)cc1)N1CCCC1	-1.7	1.0	-3.5	-0.1	-2.3
CCN1C(=O)/C(=C2\C=Cc3ccccc3N2CC)SC1=S	-32.8*	-1.6	-8.4	0.3	-5.2
CCOC(=O)c1nc(NCc2ccc(Cl)cc2)c2c(C)noc2n1	-48.9*	2.3	0.1	-0.8	-1.1
Cn1cc(S(=O)(=O)N2CCCCCC2)cc1C(=O)N1CCN(c2cccc(Cl)c2)CC1	1.6	-0.6	-1.9	-0.2	0.7
COCCn1c(=NC(=O)c2nc3ccccc3s2)sc2cc(S(C)(=O)=O)ccc21	-85.1*	0.2	1.1	0.3	-4.4
Cc1ccc(NC(=O)CCNS(=O)(=O)c2ccccc2F)cc1S(=O)(=O)N1CCOCC1	-58.5*	1.5	-5.3	-0.6	-3.3
COc1cc2c(cc1OC)n(CC(=O)c1ccc(F)cc1)c(=O)n1nc(CCn3nc(C)cc3C)nc21	16.9	-0.3	36.2*	-0.1	-0.1
O=C(COC(=O)c1ccccc1O)NCCCc1ccccc1	-34.3*	1.8	-0.4	-0.5	-6.1
S=C(Nc1ccc(Cl)cc1Cl)NC1CCN(Cc2ccccc2)CC1	-16.1	14.7	-0.6	2.9	-8.8
O=C(CCS(=O)(=O)c1ccccc1F)Nc1ccc(N2CCN(Cc3ccccc3)CC2)cc1	-39.0*	8.4	2.1	0.3	-15.3
COc1ccc(OC(C)c2nc3ccccc3[nH]2)cc1 (stereo not drawn)	-32.6*	0.0	2.2	-0.7	7.7
O=C(COc1ccccc1Cl)Nc1ccc(N2CCN(C(=O)c3ccccc3)CC2)cc1	-52.2*	1.7	2.3	-0.3	2.9
O=C(COc1cc(Cl)c(Cl)cc1Cl)N1CCN(c2ccccn2)CC1	-9.7	0.8	-4.5	0.3	-3.6
O=C(NNc1ccccc1[N+](=O)[O-])Nc1ccc(Cl)c(Cl)c1	-27.4	14.0	8.7	-0.7	3.5
Cc1oc(-c2ccccc2)cc1C(=O)NC1CCN(Cc2ccccc2)CC1	-84.5*	2.6	4.1	0.2	-16.3
O=C(Nc1ccc2c(c1)OCCO2)N1CCN(c2ccccc2)CC1	-45.6*	5.5	2.2	-0.1	-8.7
Cc1c(C(=O)N(C)C)sc2c1c(=O)n(-c1ccc(Cl)cc1)c(=O)n2CC(=O)C(C)(C)C	0.3	0.3	2.5	0.2	-2.1
O=C(CNc1ccccc1)N/N=C/c1cc([N+](=O)[O-])ccc1N1CCCC1	-30.6*	2.0	-16.4	-0.9	-8.7
O=C(COC(=O)c1cc(S(=O)(=O)NCc2ccccc2)ccc1O)c1cc2ccccc2o1	-62.1*	1.8	4.3	0.4	-4.3
N#CC1=C2SCN(C3CCCCC3)CN2C(=O)CC1c1ccc(Cl)cc1 (stereo not drawn)	-60.2*	-0.2	-0.4	-0.4	-0.8
CCN1C(=O)c2ccccc2Sc2ccc(C(=O)NCCCN3CCOCC3)cc21	-3.7	1.0	31.6*	-0.7	-10.8
COCCNC(=O)CN1C(=O)COc2ccc(S(=O)(=O)N3CCCC3)cc21	22.3	2.4	32.6*	-0.4	-0.6
O=C(NCCS(=O)(=O)N1CCN(c2ccccc2F)CC1)C1CC(=O)N(c2ccccc2)C1 (stereo not drawn)	3.9	114.8*!	5.4	-0.2	-2.1
O=C(CC1C(=O)N(c2ccccc2)C(=O)N1CCC1=CCCCC1)Nc1ccc(F)cc1 (stereo not drawn)	0.7	2.2	-3.0	0.1	-3.7
COC(=O)C1=C(C)NC(C)=C(C(=O)OCCN(C)Cc2ccccc2)C1c1cccc([N+](=O)[O-])c1 (stereo not drawn)	-34.7*	0.3	-1.0	-0.6	-5.3
SMILES	D1 antagonist	D1 ag	TRHR enhancer	TRHR agonist	D1 potentiator
CCc1cccc(C)c1NC(=O)c1cc(S(=O)(=O)N2CCN(c3ccccc3)CC2)ccc1F	8.8	3.9	-5.8	0.1	-1.4
COC(=O)COc1cccc(/C=N/NC(=O)CCSc2ccccc2)c1	-33.5*	5.1	-0.8	-0.1	-3.9
CCOC(=O)C1CCN(S(=O)(=O)c2ccc(OC)c(OC)c2)CC1	1.4	6.1	7.8	-1.3	-1.9
Cc1ccc(S(=O)(=O)N2CCN(C(=O)C3CCCO3)CC2)cc1 (stereo not drawn)	12.0	1.3	8.4	-0.1	3.8
CCc1ccc(OCCCC(=O)Nc2nccs2)cc1	-30.2*	7.7	1.9	0.2	-1.4
CCCC(=O)Nc1cc(-c2nc3cccnc3s2)ccc1C	24.3	49.1*	15.1	-0.4	-3.4
CCOC(=O)c1c(C)[nH]c(C)c1S(=O)(=O)NC1CCN(C(=O)OCC)CC1	-12.4	2.5	-0.8	-0.2	-5.7
CCCCCCn1c(SCC(C)C)nc2c1c(=O)[nH]c(=O)n2C	2.1	-0.8	-4.7	0.0	-2.6
CC(=O)c1ccc(N2CCN(C(=S)Nc3cccc(Cl)c3)CC2)cc1	-36.7*	3.7	-6.0	-0.2	-0.4
O=C(CCNC(=O)Cn1ccc2ccccc2c1=O)NCCN1CCN(c2cccc(Cl)c2)CC1	2.3	2.4	3.3	0.5	-3.9
O=C(NCCc1ccccc1)c1cc(Sc2cccc(Cl)c2)nc2ccccc12	-43.4*	12.0	-5.1	2.1	-0.9
CN(C)c1ccc(S(=O)(=O)N2CCCCC2)cc1NC(=O)CN1C(=O)NC(C)(c2ccccc2)C1=O (stereo not drawn)	3.5	3.2	6.3	-0.5	-0.3
CCOc1ccccc1CNC(=O)c1cc2c(=O)n(Cc3cccnc3)ccc2nc1C	12.8	-0.2	-2.3	-0.3	5.8
CN(C)C(/C=C/Nc1ccccc1F)=C(C#N)C#N	-33.9*	2.2	14.0	0.0	-2.4
O=C(O)c1ccc(Cn2nnc3sc4c(c3c2=O)CCCC4)cc1	-30.3*	1.7	-0.4	0.7	0.6
